# Rows were chosen to be rich in hits. Some 19% of all compounds tested hit in one or more screens of this group.
# IL-1B inflam inh = inhibitors of inflammasome signaling (IL-1 beta secretion); activity change, % at 57.5 µM; AID 743279; THP-1 LPS/ATP IL-1B secretion, AlphaLISA, 16 h; stronger effect = lower value; 360,000 tested, 4.7% active; in the data active = activity change below about -50%; inconclusive = mostly about -30% to -49%
#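 THP-1 cells pretreated 1 hr with compounds (up to 57.5 uM final), then stimulated with LPS (250 ng/mL final) plus ATP (1.25 mM final); secreted IL-1B measured by AlphaLISA after 16 hr, decreased signal indicating inhibition.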
# DT40 TDP1 no CPT = qHTS for Inhibitors of human tyrosyl-DNA phosphodiesterase 1 (TDP1): qHTS in cells in absence of CPT; Potency, µM (top dose mostly 46.2 µM), without a hit: at the highest dose activity change, negative = growth inhibition, actives largely listed as inhibitors; 420,000 tested, 15% active; DT40 Tdp1-/- hTDP1 cells, no CPT, ATP luminescence, 48 h; note: potency is the fitted concentration of half-maximal effect; nearly all actives have a fitted effect of over 55% in size
#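 A cellular qHTS used chicken DT40 cells lacking endogenous Tdp1 but carrying stably transfected human TDP1. Compounds were applied without camptothecin, and cell growth kinetics were judged by ATP-dependent luminescence after ≥48 hr.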
# Giardia killer = kills Giardia lamblia; Giardia lamblia trophozoite viability; activity change, % at 7.66 µM, hits read low; 340,000 tested, 0.15% active; in the data active = activity change below about -80%; inconclusive = between about -30% and that limit;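 note: parasites exposed to compound for two days anaerobically before the ATP read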
#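 Trophozoite viability was measured as ATP-dependent luminescence, read 15-30 min after reagent addition. Before that, parasites at 100 cells/well were exposed to compounds for 48 h, anaerobically, at 37 deg C.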
# TDP1 cell CPT = growth inhibition of DT40 Tdp1-/-;hTDP1 cells with camptothecin (screen for TDP1 inhibitors). 420,000 tested, 12% active. chicken DT40 Tdp1-/-;hTDP1 cells + 20 nM CPT, ATP luminescence, 48 h. Potency, µM (top dose mostly 46.2 µM), for inactives: at the top dose activity change, negative = growth inhibition, actives largely listed as inhibitors; note: potency is the fitted concentration of half-maximal effect; nearly all actives have a fitted effect of over 55% in size
#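 Chicken DT40 Tdp1-/- cells stably complemented with human TDP1 were seeded at 400 cells/well in medium containing 20 nM camptothecin, exposed to pin-transferred compounds, and grown at 37 °C for at least 48 hr. Viability was read as ATP luminescence.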
# ELG1 repair inh = inhibitors of ELG1-dependent DNA repair in HEK293T cells | HEK293T ELG1-luciferase reporter, luminescence, 16 h; DNA damage induced by 5-fluorouridine | Potency, µM (titrated, usually from 46.1 µM), for the others: at the top dose activity change, negative = inhibition, hits mostly inhibitors | 330,000 tested, 2.3% active | AID 504467; note: potency is the fitted concentration of half-maximal effect; nearly all actives have a fitted effect of over 55% in size
#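 HEK293T cells expressing luciferase-tagged ELG1 (2,000/well) received 5-Fluorouridine plus compound or DMSO for 16 hr at 37 °C. Luciferase was read by ONE-Glo luminescence after 30 min at room temperature.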
# TDP1 block = TDP1 (human) enzyme inhibition. recombinant TDP1, AlphaScreen DNA substrate cleavage. Potency, µM (doses to about 130 µM), without a hit: top-dose activity change, negative = inhibition, hits mostly inhibitors. Q9NUW8. 350,000 tested, 0.28% active. AID 485290; note: potency is the fitted concentration of half-maximal effect; nearly all actives have a fitted effect of over 40% in size
# Target sequence (Q9NUW8 whole entry, looked up): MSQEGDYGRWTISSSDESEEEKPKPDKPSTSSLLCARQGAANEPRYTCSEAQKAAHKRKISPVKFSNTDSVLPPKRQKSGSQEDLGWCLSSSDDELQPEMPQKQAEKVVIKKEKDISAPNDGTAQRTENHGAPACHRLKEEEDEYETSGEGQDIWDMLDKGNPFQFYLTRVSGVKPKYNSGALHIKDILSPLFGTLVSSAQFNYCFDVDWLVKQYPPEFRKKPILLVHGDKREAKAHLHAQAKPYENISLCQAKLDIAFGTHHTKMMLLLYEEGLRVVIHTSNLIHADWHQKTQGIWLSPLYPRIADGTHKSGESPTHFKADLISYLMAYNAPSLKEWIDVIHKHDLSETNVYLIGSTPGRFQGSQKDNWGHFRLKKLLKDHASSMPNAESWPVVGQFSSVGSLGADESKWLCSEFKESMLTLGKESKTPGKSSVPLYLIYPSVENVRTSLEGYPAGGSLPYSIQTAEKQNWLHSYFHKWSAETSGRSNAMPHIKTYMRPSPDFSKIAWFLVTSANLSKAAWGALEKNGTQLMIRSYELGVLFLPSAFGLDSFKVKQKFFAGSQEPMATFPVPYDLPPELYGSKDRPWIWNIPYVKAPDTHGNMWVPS
#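 Recombinant E. coli-expressed Tdp1 (1 nM) preincubated with compound 15 min at RT, then 5'-biotin/3'-phosphotyrosine-FITC DNA substrate (15 nM) added for 5 min. AlphaScreen beads (10 ug/ml) added, 10 min RT; tyrosine-FITC cleavage read as signal loss.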
# Starred values were filed as active, the others as inactive; u = inconclusive; x = not tested or not shown; [ ] = dose if it differs, or a comment. Unless noted, calls come from the whole dose curve; as a rule, active = well fitted curve in the direction sought with a large enough effect; inconclusive = small, poorly fitted or top-dose-only effect, or another doubt; inactive = no such curve, though single readings can be large; an effect the other way counts as inactive or inconclusive. % is set by controls: 0 for no effect and ±100 for the full control effect.
SMILES,IL-1B inflam inh,DT40 TDP1 no CPT,Giardia killer,TDP1 cell CPT,ELG1 repair inh,TDP1 block
Cc1nc(NCc2ccccc2)c2nc(-c3ccccc3)n(CCN3CCOCC3)c2n1,x,x,x,x,x,11.1%
Clc1cccc(CSc2nc(NCCc3ccccc3)c3ccccc3n2)c1,x,u,x,u,x,4.4%
O=C(CCSCc1ccccc1Cl)NCc1ccc(F)cc1Cl,x,u,x,u,x,2.6%
COc1ccc(C(OC(=O)c2ccco2)C(=O)NC(C)(C)C)cc1OC (centres undefined),7.2,-10.0%,-10.3,-9.8%,x,x
O=C(COc1ccccc1Cl)NNC(=O)c1ccc2nc[nH]c2c1,0.0,-16.7%,-16.7,1.9%,9.1%,-2.7%
CC(C)CSc1nnc(CNC(=O)c2ccccn2)n1C,x,-7.1%,x,4.2%,x,x
CCOc1ccc(C(=O)Nc2ccc(-n3nncc3-c3ccccc3)cc2)cc1OCC,x,14.6µM*,x,18.4µM*,x,10.4%
Cc1cc(Cl)c(C(=O)Nc2cccc(C(F)(F)F)c2)c(C)n1,-53.7*,-28.5%,13.0,-28.1%,u,6.1%
CCOc1ccc(-c2cn3c(n2)sc2cc(C(=O)NC4CCCc5ccccc54)ccc23)cc1 (centres undefined),x,5.17µM*,x,11.6µM*,x,0.0%
Nc1ncccc1OCc1ccc(Br)cc1,-10.4,18.4µM*,-16.4,-27.1%,u,3.8%
O=C(Nc1ccc(F)cc1)Nc1ccccc1N1CCCCC1,-16.6,u,8.8,u,13µM*,5.5%
O=C(N=Nc1c(O)[nH]c2ccccc12)c1ccc2c(c1)OCO2,-14.5,u,-82.2*,u,u,2.5%
O=C(CN1C(=O)CCc2cc(S(=O)(=O)N3CCOCC3)ccc21)NCc1ccc(Cl)cc1,x,-17.4%,x,-17.4%,x,-1.2%
Cc1ccc(OCc2cc(=O)n3ccsc3n2)c(NC(=O)c2ccco2)c1,x,1.5%,x,3.2%,x,0.0%
CN1CCN(C(=O)c2cc(-c3cccc(Cl)c3)on2)CC1,0.9,-29.2%,-11.6,-8.6%,u,3.1%
Cc1cnc(NC(=O)C(C)N2CCN(C)CC2)s1 (centres undefined),-10.9,-5.6%,1.3,-8.3%,-3.6%,-4.8%
CN(C(=O)c1cc([N+](=O)[O-])ccc1NCc1cccnc1)c1ccccc1,2.0,-27.1%,u,-17.6%,-2.4%,x
O=C(CN1C(=O)C2(SCC(=O)N2c2ccc(F)c(F)c2)c2ccccc21)Nc1cccc(Cl)c1 (centres undefined),x,u,x,u,x,5.3%
CCN=c1scc(-c2ccc(F)cc2)n1/N=C/c1ccccn1,-50.8*,16.4µM*,1.8,u,u,2.7%
Cc1cc(Nc2ccc3c(c2)OCCO3)c2cc(Cl)ccc2n1,-115.7*,14.6µM*,17.6,u,u,8.5%
Cc1sc2ncn(CC(=O)N3CCN(c4ccccn4)CC3)c(=O)c2c1S(=O)(=O)N1CCCCC1,-28.0,-26.9%,-22.6,-0.8%,-11.0%,5.5%
CCn1c(=O)c2cc(C(=O)NCCc3ccc(OC)c(OC)c3)sc2c2ccccc21,x,7.31µM*,x,8.2µM*,x,3.5%
COc1cccc(C2c3c(ncn(-c4ccc5c(c4)OCO5)c3=N)Oc3ccc4ccccc4c32)c1 (centres undefined),x,x,x,x,x,5.5%
Cc1ccc(CNC(=O)CN2C(=O)CSc3c2c(C)nn3-c2ccccc2)cc1,x,-0.2%,x,-3.7%,x,5.8%
O=C(CSc1ccc2c(c1)OCCO2)Nc1ccccc1,14.9,u,x,-20.1%,x,x
SMILES,IL-1B inflam inh,DT40 TDP1 no CPT,Giardia killer,TDP1 cell CPT,ELG1 repair inh,TDP1 block
CSc1ccccc1NS(=O)(=O)c1cccc2nonc12,0.0,15.0%,5.9,1.9%,1.2%,-16.3%
O=S(=O)(Cc1ccccc1)N=Nc1c(O)[nH]c2ccc(Br)cc12,75.9,18.4µM*,3.4,13µM*,-5.2%,7.5%
COc1cccc(C(C(=O)NC2CCCCC2)N(C(=O)c2ccco2)c2ccccc2OC)c1 (centres undefined),3.7,11.6µM*,15.2,u,0.4%,x
Cn1c(N)c(C(=O)COC(=O)CCC(=O)c2cccs2)c(=O)n(C)c1=O,35.6,-16.4%,-7.3,-8.7%,u,-2.1%
Cn1c(NCc2ccccc2)nc2cc(-c3cccc(C(F)(F)F)c3)sc2c1=O,0.0,18.4µM*,x,u,x,x
Cc1ccccc1OCC(=O)Nc1ccc(N2CCN(C(=O)c3ccco3)CC2)cc1,u,20.6µM*,0.5,u,20.6µM*,4.9%
CC(C)(C)c1csc(NC(=O)CSc2nc3ccccc3c(=O)[nH]2)n1,17.0,23.1µM*,0.4,18.4µM*,-10.4%,-2.1%
Cn1nc(CC(=O)NCc2ccc(F)cc2)c2ccccc2c1=O,39.3,18.4µM*,8.0,13µM*,u,3.9%
O=C(CCS(=O)(=O)c1cccs1)Nc1ccc(C(=O)Nc2cccc(Cl)c2)cc1,x,u,x,7.7%,x,1.8%
O=C(N/N=C/c1ccc(OC2CSC2)cc1)c1ccccc1,-6.8,-6.7%,2.9,3.3%,u,3.1%
O=C1C(=O)c2ccccc2C(O)=C1CCCCl,-66.6*,4.11µM*,u,5.8µM*,18.3µM*,-4.7%
O=C(Cn1ncn2c(cc3ccccc32)c1=O)NCCCc1ccccc1,0.0,-8.3%,-2.7,-14.9%,8.3%,3.4%
Cc1ccc(C(=O)Nc2cnn(-c3ccc(C(=O)NCc4nc(-c5ccccc5)n[nH]4)cc3)c2)c(C)c1,x,1.84µM*,x,0.92µM*,x,x
COc1ccc(NC(=O)CCNS(=O)(=O)c2ccc3c(c2)CCCC(=O)N3)cc1,x,x,x,x,x,-3.2%
O=C(C[C@H]1C[C@H](C(=O)N2CCOCC2)[C@@]2(CCC3CCCC3)c3[nH]c4ccc(Cl)cc4c3CCN2C1=O)NCC12CC3CC(CC(C3)C1)C2,43.3,20.6µM*,0.0,16.4µM*,u,1.5%[56.1 µM]
Cc1ccc(-c2nc(NC(=O)CSc3cc(C)c4ccccc4n3)ns2)cc1,51.1,16.4µM*,-10.4,13µM*,9.3%,-1.1%
Cc1ccc(C)c(OCC(=O)NC2CCCCCC2)c1,-65.5*,u,-7.5,-28.4%,0.0%,-6.3%
C=C1C(=O)[C@]23C[C@H]1CCC2[C@]1(C)CCC[C@@](C)(C(=O)O)C1C[C@@H]3O (some centres undefined),-121.4*,1.64µM*,x,1.46µM*,x,x
CCOc1ccc(OCCCC(=O)Nc2cc(S(=O)(=O)N3CCOCC3)ccc2N2CCOCC2)cc1,0.0,-22.5%,17.6,u,x,x

# Screening results (PubChem BioAssay)
